# Screening data from PubChem BioAssay.
# Sampled rows, rich in hits. Any-hit rate of the full collection: about 2.1%.
# FUS suppressor: suppressors of FUS proteinopathy in yeast; S. cerevisiae FUS-expressing, growth rescue, OD600, 24 h; Potency, µM (titrated, usually from 76.6 µM), usual class: activators; 0.24% of 390,000 active;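 also: plate controls were DMSO vehicle for no effect and reference control for full effect; nearly all actives have a fitted effect of over 55% in size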
#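 Galactose (2%) drives FUS expression in yeast precultured in raffinose; seeding density OD 0.005. Test compounds incubated 24hr at 30C and 99% humidity before absorbance at 600 nm was measured.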
# TDP43 rescue: rescues yeast growth from TDP-43 toxicity; Potency, µM (titrated, usually from 46.1 µM), without a hit: at the top dose growth rescue (activation), hits mostly activators; 1.8% of 410,000 active; TDP-43 expressing yeast growth rescue, BacTiter-Glo, 24 h; AID 652104; also: % of control where 0% means no effect; nearly all actives have a fitted effect of over 50% in size
#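 Galactose-induced TDP-43 yeast, OD600=0.02, compound pinned; 24 hr, 30 deg C; BacTiter-Glo luminescence for growth. Inhibitors of TDP-43 toxicity read as activators.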
# aSyn yeast inh: alpha-synuclein toxicity inhibition in yeast; Yeast expressing alpha-synuclein, growth rescue, BacTiter-Glo, 24 h; Potency, µM (top dose mostly 46.1 µM), inactives show at the top dose growth rescue (activation), actives largely listed as activators; 0.14% of 370,000 active; also: % of control where 0% means no effect; nearly all actives have a fitted effect of over 65% in size
#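 Rescue of yeast growth: cells expressing toxic alpha-synuclein, induced in galactose at OD600 0.02, incubated with compound 24 h at 30 C. ATP luminescence quantified growth; inhibitors of toxicity appear as activators.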
# Abeta rescue: compounds reversing amyloid beta toxicity in yeast; 0.063% of 410,000 active; Potency, µM (titrated, usually from 46.1 µM), usual class: activators; yeast expressing A-beta42, growth rescue, OD600, 48 h; response scale: 0% DMSO, 100% iron-clioquinol control; also: nearly all actives have a fitted effect of over 55% in size
#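 Yeast growth medium received pinned compounds, then yeast cells expressing toxic A-beta were added; plates incubated at 30 C for 48 hr. Growth read as absorbance at 600 nm, normalized to DMSO and equimolar FeCl3 plus clioquinol controls.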
# * marks the source's active call; other numbers are inactive results; i = inactive; ? = inconclusive; . = no result shown; ! = repeats disagree. Calls follow the shape of the dose curve; as a rule, active = well fitted curve in the direction sought with a large enough effect; inconclusive = small, poorly fitted or top-dose-only effect, or another doubt; inactive = no such curve, though single readings can be large; an effect the other way counts as inactive or inconclusive. Potency is read from the fitted curve at half-maximal effect.
SMILES,FUS suppressor,TDP43 rescue,aSyn yeast inh,Abeta rescue
CN1CC2(Cc3cc([N+](=O)[O-])ccc31)C(=O)OC(C)(C)OC2=O,.,.,0%,.
O=C(Nc1ccon1)Nc1cccc(Cl)c1Cl,i,13µM*,1%,i
C(#CC1=CCCCC1)CNCc1ccccc1,i,.,.,.
Nc1c(N=Nc2ccc([N+](=O)[O-])cc2)c(S(=O)(=O)O)cc2cc(S(=O)(=O)O)c(/C=C/c3ccccc3)c(O)c12,.,.,-66%,.
O=S(=O)(NCC(c1ccco1)N1CCc2ccccc21)c1ccccc1 (stereo not given),i,22µM*,10%,i
CCOC(=O)C1CCN(S(=O)(=O)c2cc(-c3onc(C)c3C)ccc2OC)CC1,?,25µM*,.,i
O=c1oc2cc(Br)ccc2n1CSC1=NCCS1,i,13µM*,-8%,i
O=C(c1ccccc1)c1ccc2cc(O)ccc2c1,i,11µM*,-31%,i
COc1cccc(C2=NO[C@@H]3C(=O)N(Cc4ccccc4)C(=O)[C@H]23)c1OC,i,13µM*,-1%,i
FC(F)(F)c1ccccc1Cc1c(C2CCCCC2)nc2ccc(Br)cn12,i,?,-39%,i
Cc1cc(F)ccc1-n1nnc(C(N)=O)c1C,i,?,.,i
O=C(Nc1cccc(C(F)(F)F)c1)c1csc(-c2ccncc2)n1,i,-8%,-4%,i
O=C(C[n+]1cccc2cc(Cl)ccc21)c1ccc2ccccc2c1,.,.,1%,.
N#CCSc1ncnc2ccccc12,i,9%,-3%,i
NC(=O)COC(=O)c1ccccc1OCC(=O)Nc1ccc(Br)cc1,.,.,1%,.
Clc1ccc(C[n+]2csc3ccccc32)cc1,.,25µM*,-11%,i
O=C(Nc1cccc(C(=O)N2CCCCC2)c1)c1nsc2ccccc12,i,35µM*,.,i
CCOc1cc(CCNC(=O)c2cc3sccc3n2CC)ccc1OC,i,.,.,.
CC1CCN(c2ccccc2NC(=S)NC(=O)C(C)(C)C)CC1,i,?,-3%,13µM*
O=C(Nc1ccccc1F)c1ccc(Cn2nc(N3CCN(c4ccccc4)CC3)ccc2=O)o1,i,?,.,i
S=c1nc(C23CC4CC(CC(C4)C2)C3)[nH][nH]1,i,11%,-2%,i
COc1ccc(Cn2ccc3ccc(-c4ccc5ccn(Cc6cccc(F)c6)c5c4)cc32)cc1,i,.,.,.
O=C(COC(=O)c1ccc([N+](=O)[O-])o1)Nc1ccc(N2CCOCC2)cc1,i,?,-21%,i
COc1ccc(-c2cc(C(F)(F)F)n3nc(C(=O)O)c(Cl)c3n2)cc1OC,i,19%,.,i
Cc1ccc(C)c(OCCC(=O)OCC(=O)N2CCN(S(=O)(=O)c3ccc(Cl)cc3)CC2)c1,i,?,11%,i
SMILES,FUS suppressor,TDP43 rescue,aSyn yeast inh,Abeta rescue
COc1ccc(C)cc1NC(=O)c1c(C)oc2ncn(CC(C)C)c(=O)c12,?,16µM*,.,i
C=CS(=O)(=O)N(Cc1nnn(Cc2ccccc2)c1Br)[C@@H](CC(C)C)C(=O)OC,i,.,.,.
COc1ccc(Cl)cc1Cn1c(C)c(C(=O)NCc2ccc(F)cc2)sc1=O,?,20µM*,?,i
C[C@@H](NC(=O)c1nc[nH]c1C(=O)N[C@@H](CCCCNC(=O)OC(C)(C)C)C(=O)OC(C)(C)C)c1ccccc1,20µM*,0%,0%,i
CCc1ccc2nc(N(Cc3cccnc3)C(=O)Cc3ccccc3)sc2c1,i,28µM*,.,i
COc1cc(C(O)c2nc(-c3csc4ccccc34)cs2)ccc1F (stereo not given),i,20µM*,?,?
Cc1cccc(Cn2c(=O)oc3ccc(C)cc32)c1,i,20µM*,4%,i
O=C(c1ccco1)N1CCN(S(=O)(=O)c2ccc(Cl)cc2)CC1,i,?,-5%,i
CN(Cc1cnc2nc(N)nc(N)c2n1)c1ccc(C(=O)NC(CCC(=O)O)C(=O)O)cc1C(F)(F)F (stereo not given),.,0%,-2%,i
Cc1c(Cl)cccc1-n1ncc(C(=O)NCc2cccs2)c1C1CCN(C(=O)OC(C)(C)C)CC1,?,32µM*,.,?
CCCCCCCCCCOC(=O)Cn1c(COc2ccccc2C)[n+](C)c2ccccc21,40µM*,.,-52%,i
O=C(COC(=O)C1CCCCC1)Nc1ccccc1OC(F)F,i,13µM*,7%,i
Cc1ccc(-n2nc(C(=O)N(C)c3ccc(C)c(C)c3)c3c4ccccc4n(C)c3c2=O)cc1,i,2%,.,i
O=C(NCc1cccc(Cl)c1)c1ccc2nc(N3CCOCC3)sc2c1,i,25µM*,4%,i
CCOc1cc(S(=O)(=O)NC2CCCCC2)ccc1F,i,?,5%,i
O=C(Nc1ccc(Cl)cn1)C1C(c2ccccc2)C1(Cl)Cl (stereo not given),i,13µM*,-11%,i
COc1ccc([N+](=O)[O-])cc1NC1C2CC3CC(C2)CC1C3 (stereo not given),i,-2%,-20%,i
COc1ccc([C@H]2CC(=O)C=C(c3cccc(Cl)c3O)C2)cc1OC,i,18µM*,5%,i
Cc1cccc(C)c1NC(=O)c1ccc([N+](=O)[O-])s1,i,11%,-1%,i
CC1CCCN(S(=O)(=O)c2ccc(S(=O)(=O)NC(C)c3cccs3)cc2)C1 (stereo not given),32µM*,-12%,11%,i
Cc1cc(Nc2ccc(Cl)cc2)n(-c2cccc(Cl)c2)n1,i,22µM*,9%,i
Cc1cccc(C)c1-n1nnnc1C1c2ccccc2OCC(=O)N1Cc1ccc(F)cc1 (stereo not given),i,.,.,.
Cc1cnn(-c2ccccc2)c1NC(=O)COCc1ccccc1,i,.,.,.
COc1ccc(NC(=S)NC(=O)c2ccccc2)cn1,i,5%,2%,i
O=C(NC1CCCc2ccccc21)c1cccc(S(=O)(=O)N2CCN(c3ccccc3)CC2)c1 (stereo not given),i,8%,-1%,i
O=C(c1ccccc1F)N1CCN(S(=O)(=O)c2ccc3ccccc3c2)CC1,i,35µM*,2%,i
C=CCN1C(C(=O)OC)CN(Cc2cn(Cc3ccc(F)cc3)nn2)CCS1(=O)=O (stereo not given),i,.,.,.
Cc1ccc(NC(=O)CC2C(=O)OCC3CCCCN32)cc1Cl (stereo not given),i,4%,-8%,i
Cc1ccccc1Nc1cc(C(=O)NCCc2ccc(Cl)cc2)c2ccccc2n1,i,18µM*,.,i
O=[N+]([O-])c1ccc(Oc2cccc(C(F)(F)F)c2)nc1,i,23%,-8%,i
